In the library only some 10% were active in any assay of this set; here they are far more common.
HP1b binding inh – blocks HP1-beta chromodomain binding to methylated histone tails. P83916. Potency, µM (series often up to 114 µM), usual class: inhibitors. AlphaScreen HP1-beta / biotin-H3K9me3 peptide binding. AID 540317. actives 0.56% (n = 390,000); further: nearly all actives have a fitted effect of over 70% in size
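Compound inhibition of the preformed complex between 50 nM HP1-beta and 50 nM biotinylated H3K9me3 peptide was read by AlphaScreen. Buffer was PBS pH 7.4 with 0.01% Tween-20. Incubations ran 30 min at room temperature, with 10 ug/mL donor/acceptor beads.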
JMJD2A Tudor – inhibitors of human JMJD2A Tudor domain; O75164; AlphaScreen JMJD2A-Tudor / H3K4me3 peptide binding; Potency, µM (highest dose often 114 µM), most hits filed as inhibitors; actives 4.4% (n = 390,000); further: nearly all actives have a fitted effect of over 50% in size
BAZ2B block – BAZ2B (human) inhibition. Q9UIF8. AlphaScreen BAZ2B-H3K14Ac peptide displacement. Potency, µM (highest dose often 114 µM), usual class: inhibitors. actives 4.4% (n = 360,000). AID 504333; further: nearly all actives have a fitted effect of over 60% in size
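AlphaScreen displacement of biotin-H3(5-23)K14Ac peptide (50 nM final) from BAZ2B (50 nM final) in PBS pH 7.4, 0.01% Tween-20; complex preformed 30 min RT, then compounds (top 110 uM) 30 min RT, beads 20 min dark.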
G9a block – blocks human histone lysine methyltransferase G9a | Q96KQ7 | G9a H3K9 monomethylation, AlphaScreen, 2 h | Potency, µM (titrated, usually from 102 µM), actives largely listed as inhibitors | actives 8.8% (n = 350,000) | AID 504332; further: nearly all actives have a fitted effect of over 75% in size
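AlphaScreen read-out: biotin-H3K9 peptide (500 nM) methylation by 20 nM enzyme with 20 uM SAM, 2 h at room temperature after 15 min compound preincubation; anti-monomethyl H3K9 antibody plus donor/acceptor beads, 10 min dark.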
GLS inhibitor – blocks human kidney-isoform glutaminase activity; GLS enzymatic activity, qHTS titration; O94925; AID 624170; actives 0.21% (n = 410,000); Potency, µM (doses to about 45.5 µM), actives largely listed as inhibitors
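hKGA in 45 mM KH2PO4 (pH 8.2), 0.02% Tween-20 with compound, then 1mM L-Glutamine (stock as added) plus glutamate oxidase/HRP/Amplex red coupling mix. Fluorescence read initially and after 30 min at RT; signal change reflects glutamate formation.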
Large screens that a line does not name were inactive; ! = not confirmed by another sample. The call rests on the fitted dose curve; in most records, active means well fitted curve in the direction sought with a large enough effect; inconclusive means small, poorly fitted or top-dose-only effect, or another doubt; inactive means no such curve, though single readings can be large; an effect the other way counts as inactive or inconclusive.

COc1ccc(N2CCN(C(=O)COC(=O)CCS(=O)(=O)c3ccc(C)cc3)CC2)cc1	G9a block 40µM
COc1cccc(/C=C2\C(=O)C(=O)c3ccccc32)c1	JMJD2A Tudor inconclusive, BAZ2B block inconclusive, G9a block 50.1µM
Cc1c(Cl)cn2c(=O)cc(CN3CCN(c4ccc(F)cc4)CC3)nc2c1Cl	BAZ2B block inconclusive, G9a block 50µM (no result: HP1b binding inh, JMJD2A Tudor, GLS inhibitor)
Clc1ccc(N=c2ssnc2Cl)cc1	HP1b binding inh inconclusive, JMJD2A Tudor 50µM, BAZ2B block 40µM, G9a block 1.6µM
Cn1c(=O)c(C(=O)COC(=O)c2cc(-c3ccco3)nc3ccccc23)c(N)n(CC2CC2)c1=O	BAZ2B block inconclusive, G9a block 6.3µM (no result: HP1b binding inh, JMJD2A Tudor, GLS inhibitor)
O=C(CSc1n[nH]c(-c2ccccc2)n1)Nc1ccccc1O	G9a block 50.1µM
C=Cn1cc(CNC[C@H]2O[C@@H](n3cc(C)c(=O)[nH]c3=O)C[C@@H]2O)c(C)n1	none (no result: HP1b binding inh, JMJD2A Tudor, BAZ2B block, G9a block)
Cc1c(/C=N/NC(=O)CNc2ccccc2)c2ccccn2c1C(=O)c1ccncc1	BAZ2B block inconclusive, G9a block 45µM
Cc1ccc(NC(=O)c2ccccc2-c2ccccc2C(=O)O)cc1C	BAZ2B block inconclusive, G9a block inconclusive
COc1ccc(C(=O)/C(=C\c2ccco2)N2C=CC=CC2=C(C#N)C#N)cc1	none
c1ccc2[nH]c(CSc3nc4ccccc4s3)nc2c1	none
CCOC(=O)c1oc2c(C)c(O)ccc2c(=O)c1-c1nncn1-c1ccccc1	none
CCCNC(=S)N1CCC(c2nc3cc(C)c(C)cc3[nH]2)CC1	none
O=C(C1CCN(Cc2ccccc2O)CC1)N1CCN(Cc2ccc3c(c2)OCO3)CC1	HP1b binding inh inconclusive, JMJD2A Tudor 2.8µM, BAZ2B block inconclusive, G9a block 6.3µM
Cc1nc(S(=O)(=O)NC2CCCCC2)c(C#N)c(C)c1Cl	G9a block 79µM
NC(=O)c1c(NC(=O)CSc2nnc(-c3ccco3)n2-c2ccccc2)sc2c1CCC2	HP1b binding inh inconclusive, JMJD2A Tudor inconclusive, BAZ2B block 50µM, G9a block inconclusive
Cc1ccn2cc(C(=O)N3CCN(c4cnn(-c5ccccc5)c(=O)c4Cl)CC3)nc2c1	G9a block inconclusive
COC(=O)c1ccc(CC(=O)c2ccc(O)cc2O)o1	BAZ2B block 63µM, G9a block 22µM
CCC(C)NC(=O)CC1Oc2ccc(Cl)cc2NC1=O (stereo unspecified)	G9a block 45µM
COc1ccc(C(=O)NCC(=O)OCC(=O)NCc2ccc3c(c2)OCO3)cc1	none (no result: BAZ2B block, G9a block)
CS(=O)(=O)c1ccc2nc(NC(=O)Nc3ccc(Cl)cc3)sc2c1	G9a block inconclusive
c1ccc(CSc2ccc(-c3ccccn3)nn2)cc1	JMJD2A Tudor 7.9µM, BAZ2B block 6.3µM
O=C(NC1C=CS(=O)(=O)C1)c1ccccc1 (stereo unspecified)	none
O=C(O)CC1S/C(=N/N=C/c2ccc(-c3ccc(Cl)cc3[N+](=O)[O-])o2)NC1=O (stereo unspecified)	JMJD2A Tudor inconclusive, BAZ2B block inconclusive, G9a block 14µM
CC(C)(C)c1ccc(S(=O)(=O)N2CCC(c3ccncc3)CC2)cc1	none
C=CCn1c(SCCN)nnc1-c1cccc(S(=O)(=O)N2CCOCC2)c1	JMJD2A Tudor 14.1µM (no result: BAZ2B block, G9a block)
CCOc1ccc(S(=O)(=O)Nc2cc(Sc3ncn[nH]3)c3oc(=O)sc3c2)cc1	BAZ2B block inconclusive, G9a block 31.6µM (no result: HP1b binding inh, JMJD2A Tudor, GLS inhibitor)
Cc1ccc(-n2c(O)c(C=NC3CCS(=O)(=O)C3)c3ccccc3c2=O)cc1C (stereo unspecified)	none
Cc1ccc2nc(/C(C#N)=C\c3ccc(N4CCCCC4)c([N+](=O)[O-])c3)[nH]c2c1	HP1b binding inh inconclusive, JMJD2A Tudor 5.6µM, BAZ2B block 45µM, G9a block 14µM
Cc1ccc(-c2cc(C(=O)N3CCC(C)CC3)c3ccccc3n2)cc1	none
COCC(=O)Nc1nnc(Cc2ccc(OC)c(OC)c2)s1	none
CCOc1ccc(CNC(=O)c2ccc3c(c2)N(CC)CCS3)cc1	none
N#Cc1ccc(CSc2nc(N)cc(N)n2)cc1	none (no result: G9a block)
Cc1cccc(C(=O)NNC2=C(C(=O)C(F)(F)F)CCC2)c1O	JMJD2A Tudor 79µM, BAZ2B block 18µM, G9a block inconclusive
Nc1nc(SCC(=O)Nc2ccc(F)cc2)[nH]c(=O)c1NC(=O)c1ccc(F)c(F)c1	G9a block 79µM
CN(Cc1ncc[nH]1)Cc1cn(-c2ccccc2)nc1-c1ccc2c(c1)OCO2	BAZ2B block inconclusive, G9a block inconclusive
CCOc1cc(/C=N/O)ccc1OS(=O)(=O)c1ccc(C)cc1	none
COC(=O)N1CCC2(CC1)CN(c1ccncc1)C2	none (no result: HP1b binding inh, JMJD2A Tudor, BAZ2B block, GLS inhibitor)
Cc1ccc(Cl)c(OCCN2CCc3ccccc3C2)c1	none (no result: G9a block)
COc1ccc(CCNC(=O)C2CC(c3c(Cl)cccc3Cl)=NO2)cc1 (stereo unspecified)	none
O=C(O)c1cc(N2C(=O)C=CC2=O)cc(N2C(=O)C=CC2=O)c1	HP1b binding inh 5.6µM, JMJD2A Tudor 2.2µM, GLS inhibitor inconclusive (no result: BAZ2B block, G9a block)
Cc1ccc(-c2ccc(CCC(=O)O)n2-c2cccc(O)c2)cc1	JMJD2A Tudor inconclusive, BAZ2B block inconclusive, G9a block 14µM
CCOC(=O)c1sc(C)c2c1NC(c1ccc(N(C)C)cc1)NC2=O (stereo unspecified)	none
Cc1cccc(C)c1Nc1c(-c2ccccn2)nc2c(C)cccn12	JMJD2A Tudor 10µM, BAZ2B block inconclusive
C[N+]1(CCCOC(=O)C2(c3ccccc3)CCCC2)CCOCC1	G9a block 7.94µM
O=C(CC1C(=O)NCCN1CC1CCCCC1)NCc1ccc(Cl)cc1 (stereo unspecified)	none
Cc1occc1C(=O)N(C)CC1CCCN(CCc2ccccc2F)C1 (stereo unspecified)	none
CCN(CC)C(=O)Cn1c(=O)n(Cc2ccc(C(=O)NCc3ccc(C)cc3)cc2)c(=O)c2ccccc21	none
NS(=O)(=O)c1ccc(CCNC(=O)c2ccc(C(=O)c3ccccc3)cc2)cc1	none
O=C(CSc1ncccc1-c1nc2ccccc2[nH]1)Nc1ccc2c(c1)OCCO2	G9a block inconclusive
Nc1ccc(N2CCN(C(=O)c3cccs3)CC2)cc1	BAZ2B block inconclusive, G9a block 1.4µM
COC(=O)[C@H](CC(C)C)NC(=O)c1cc2c(cn1)[nH]c1ccccc12	HP1b binding inh inconclusive, JMJD2A Tudor inconclusive, G9a block 7.94µM
CC(=O)c1ccc(OCCCC(=O)Nc2ccc(C)c(S(=O)(=O)N3CCCCC3)c2)cc1	G9a block inconclusive
Cc1cccc2sc(NNC(=O)c3cc(-c4cccs4)nc4ccccc34)nc12	JMJD2A Tudor inconclusive, BAZ2B block 3.5µM, G9a block 32µM
CN(C)CC(C)(C)CNS(=O)(=O)c1ccc(Cl)c(Cl)c1	JMJD2A Tudor 17.8µM!, BAZ2B block inconclusive, G9a block inconclusive
CCc1ccc2c(c1)c(N=NC1=NC(=O)CS1)c(O)n2C	BAZ2B block inconclusive, G9a block 13µM
O=C(NNC(=O)C1C2CCCCC21)c1coc(=O)c(Br)c1 (stereo unspecified)	BAZ2B block inconclusive, G9a block 45µM
O=C1/C(=C/c2ccc(N3CCOCC3)o2)SC(=Nc2ccccc2)N1CCc1c[nH]c2ccccc12	JMJD2A Tudor inconclusive, BAZ2B block inconclusive, G9a block inconclusive, GLS inhibitor inconclusive
Clc1ccccc1N1CCN(Cc2c[nH]c3ccccc23)CC1	HP1b binding inh inconclusive, JMJD2A Tudor 20µM (no result: BAZ2B block, G9a block)
COc1ccc(NC(=O)C2CCCO2)cc1 (stereo unspecified)	none
Cc1cc(Cl)ccc1OCc1nc(-c2ccc(-n3cccc3)cc2)no1	none
Cc1ccc(C(=O)OCC(=O)N(C)c2ccccc2)c(C)c1	none

Screens from PubChem.
